PubChem BioAssay (NCATS)
Results filed as inconclusive are left out. Where a call stands in place of a potency, no number is given. Active and inactive are the calls of the source. Calls come from the whole dose curve; as a rule, active = well fitted inhibition curve with a large enough effect; inconclusive = small, poorly fitted or top-dose-only effect; inactive = flat fitted curve, though single readings scatter. Residues, ends and D or L forms follow the SMILES beside them. *: point of attachment. Cbz = O=C(OCc1ccccc1)*

Test: qHTS to identify inhibitors of the type 1 interferon - major histocompatibility complex class I in skeletal muscle: primary screen against the NCATS LOPAC collection (AID 1347405);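 note: lytic HiBiT luminescence reporting HLA-B protein level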
Settings: iHSKM muscle cells, IFN-b-induced MHC-I HiBiT luminescence, 24 h; series mostly up to 45.9 µM
Source text: Assay Submitter (PI): Travis B. Kinder Ph.D. & James Inglese Ph.D.
Assay Development and Screening Technology Laboratory (ADST)
National Center for Advancing Translational Sciences (NCATS), Rockville, MD
National Institute of Health (NIH), Bethesda, Maryland
Idiopathic inflammatory myopathies, collectively referred to as myositis, are a group of rare autoimmune diseases characterized by skeletal muscle inflammation, weakness, and usually accompanied by systemic pathologies of the skin, lungs, or vasculature. Current immunosuppressive therapies and glucocorticoids are often not curative and are accompanied by harsh side effects, especially in children with juvenile myositis. We initiated a drug repurposing and development program to identify more targeted, less toxic therapeutics to treat myositis. Although its cause is not known, muscle from a subset of patients have an abundance of the inflammatory type 1 interferon (IFN) and a down-stream product major histocompatibility complex class I (MHC class I), which are both thought to contribute to damage and weakness. We conducted quantitative high throughput screening on 6,576 compounds (4,679 unique) through a series of cell-based assays to identify those that inhibit the IFN-stimulated expression of MHC class I in muscle precursor cells (myoblasts). The compound identification and evaluation strategy utilized a primary screen with reporter-tagged MHC class I in genome-engineered myoblasts, ATP content counter screen for viability, HLA-ABC immunofluorescence secondary screen, and HLA-B RT-qPCR tertiary screen.
The primary screen utilized CRISPR/Cas9 genome-engineering of immortalized human myoblasts, C25cl48, where a pro-luminescent reporter HiBit was fused to the C-terminus of endogenous MHC class I allele HLA-B*08:01 (HLA-B HiBit myoblasts). HiBit is an 11 amino acid fragment of NanoLuc luminescent reporter (Promega Corporation), and when complexed to the larger LgBit fragment, the reconstituted enzyme produces light in the presence of furimazine substrate (Schwinn et al., 2018). Briefly, HLA-B HiBit myoblasts were plated into 1536-well plates, treated with 4.0 ng/ml human IFN-beta and 1,280 compounds from the Library of Pharmacologically Active Compounds 1280 library (LOPAC1280, Sigma Aldrich) in a 7-point, 1:4.3 titration with a high final concentration of 46 uM. After 24 hrs of treatment, cells were assayed by Nano-Glo HiBiT Lytic Detection System (Promega) and luminescence measured by a ViewLux 1430 Ultra HTS (Perkin Elmer).
Schwinn MK, Machleidt T, Zimmerman K, Eggers CT, Dixon AS, Hurst R, Hall MP, Encell LP, Binkowski BF, Wood K V. 2018. CRISPR-Mediated Tagging of Endogenous Proteins with a Luminescent Peptide. ACS Chem Biol 13:467-474. doi:10.1021/acschembio.7b00549
PROTOCOL TABLE (as described by Inglese et al., 2007)
SEQUENCE No. (e.g., 1, 2, 3, etc.); […] (e.g., Cells, Incubation, Reagent, etc.); VALUE; DESCRIPTION
1a; Cells; 5 uL; Use a Multidrop Combi (Thermo Scientific) to seed 350 cells/well into nine Greiner 1536 well white/solid bottom, high base, TC plates in 5 ul/well of iHSKM growth medium (GM) without dexamethasone into columns 1+2. Add metal lids with gas-exchange holes
1b; Cells; 5 uL; Use a Multidrop Combi (Thermo Scientific) to seed 350 cells/well into nine Greiner 1536 well white/solid bottom, high base, TC plates in 5 ul/well of iHSKM GM without dexamethasone + 4 ng/ml IFN-b into columns 3 - 48. Add metal lids with gas-exchange holes
2; Incubate; 1 hr; Incubate at 37 C, 5% CO2, 95% RH
3; Compounds; 23 nl; Use Pin Tool (Wako) to transfer DMSO control, ruxolitinib IFN-b inhibitor control [High Concentration = 80 uM final, 16-pt, 1:2 in duplicate], and library compounds in DMSO
4; Incubate; 24 hrs; Incubate at 37 C, 5% CO2, 95% RH
5; Dispense; 2.5 ul; Use BioRAPTR FRD (Beckman Coulter) to add HiBit lytic reagent
6; Incubate; 10 min; Incubate in the dark at ambient temperature for lysis
[…]
Potency is the fitted concentration of half-maximal effect.

Row | SMILES | Potency
1 | NC1C=CC=C(C(=O)O)C1 (stereo not given) | inactive
2 | O=C(O)C1CCCNC1 (stereo not given) | inactive
3 | CCCn1c(=O)c2[nH]c(C3CCCC3)nc2n(CCC)c1=O | inactive
4 | CCCCCCC(=O)OC1CC(C)(C)NC(C)(C)C1 | inactive
5 | CC(N)=O | inactive
6 | C=CCn1c(=O)c2c(nc(-c3ccc(S(=O)(=O)O)cc3)n2C)n(C)c1=O | inactive
7 | c1ccc(C2CN3CCSC3=N2)cc1 (stereo not given) | inactive
8 | Brc1c(Br)c(Br)c2[nH]cnc2c1Br | 12.6 µM (active)
9 | CC1C(=O)N(C)C(=O)c2nc[nH]c21 (stereo not given) | inactive
10 | CCCc1c(OCCCOc2ccc(OCC(=O)O)cc2)ccc(C(C)=O)c1O | inactive
11 | Oc1ccc(Cn2cc[nH]c2=S)cc1 | inactive
12 | N#C/C(=C\c1ccc(O)c(O)c1)C(=O)NCCCNC(=O)/C(C#N)=C/c1ccc(O)c(O)c1 | inactive
13 | O=[N+]([O-])c1cccc2c(Br)[nH]nc12 | inactive
14 | CC(N)(Cc1ccc(O)cc1)C(=O)O (stereo not given) | inactive
15 | O=C(O)C1=CCCN(CCON=C(c2ccccc2)c2ccccc2)C1 | inactive
16 | CC(C)(C)c1ccc(/C=C/C(=O)Nc2ccc3c(c2)OCCO3)cc1 | inactive
17 | C#CC(N)CCC(=O)O (stereo not given) | inactive
18 | NC[C@@H]1O[C@H](c2ccccc2)Cc2c1ccc(O)c2O | inactive
19 | c1ccc(CN2CCC3(CCCc4ccccc43)CC2)cc1 | inactive
20 | C=C1C[C@@]23CC[C@H]4[C@@](C)(CCC[C@@]4(C)C(=O)OC4OC(CO)C(O)C(O)C4O)[C@@H]2CC[C@]1(OC1OC(CO)C(O)C(O)C1OC1OC(CO)C(O)C(O)C1O)C3 (stereo not given in full) | inactive

Row | SMILES | Potency
21 | NCC(O)C1CCCCCCC1 (stereo not given) | inactive
22 | OC1(c2ccc(Cl)cc2)CCN(Cc2c[nH]c3ccccc23)CC1 | inactive
23 | CCc1ccc2c(-c3cccc(Cl)c3)nc(=O)n(CC)c2n1 | inactive
24 | Oc1ccc(/C=C/c2ccc(/C=C/c3ccc(O)cc3)c(Br)c2)cc1 | inactive
25 | CC(=O)N[C@@H](Cc1c[nH]c2ccccc12)C(=O)OCc1cc(C(F)(F)F)cc(C(F)(F)F)c1 | inactive
26 | CN1CCCC1CCOC(C)(c1ccccc1)c1ccc(Cl)cc1 (stereo not given) | inactive
27 | Cc1cc(Cn2cnc3c2C[C@@H](C(=O)O)N(C(=O)C(c2ccccc2)c2ccccc2)C3)ccc1N | inactive
28 | O=C(O)[C@H]1NCCC[C@H]1C(=O)O | inactive
29 | CNCCc1cnc(CCC(c2ccccc2)c2ccccc2)[nH]1 | inactive
30 | O=C1C2C=CC=CC2=NC(=S)N1CCN1CCC(=C(c2ccc(F)cc2)c2ccc(F)cc2)CC1 (stereo not given) | inactive
31 | COc1ccccc1N1CCN(CCCCN2C(=O)c3ccccc3C2=O)CC1 | inactive
32 | CC[n+]1c(/C=C/C=C2/N(C)c3ccccc3C2(C)C)sc2ccccc21 | 5.01 µM (active)
33 | CC(C)[C@H](NC(=O)OCc1ccccc1)C(=O)N[C@H](C=O)Cc1ccccc1 (Cbz-Val-Phe-aldehyde) | inactive
34 | O=c1onc2n1-c1cc(Br)ccc1OC2 | inactive
35 | Oc1cc2c(cc1O)C(c1ccccc1)CNCC2 (stereo not given) | inactive
36 | Nc1ncnc2c1nc(Sc1ccc(Cl)cc1)n2[C@H]1OC2COP(=O)(O)O[C@@H]2C1O (stereo not given in full) | inactive
37 | CCCn1c(=O)c(C)cn2nc(N)nc12 | inactive
38 | Cn1c(=O)[nH]c2ncn(C)c2c1=O | inactive
39 | COc1cc(CNC(=O)CCCCCCC(C)C)ccc1O | inactive
40 | NOCC(=O)O | inactive
